Data on ten compounds can be found in PubChem BioAssay (NCATS).

Assay [1] deals with Catechol O-methyltransferase (Homo sapiens) (UniProt P21964). The assay is described as follows: Confirmatory Screen for Target Class Profiling of Small Molecule Inhibitors of Methyltransferases (AID 1745852; calls by dose curve; further: potency means the concentration at half of the fitted maximal effect; on activity change, negative = inhibition: on the % scale 0 is the no-effect control and ±100 the full control effect). Conditions: MTase-Glo luminescence, SAH detection, recombinant enzyme; measured here: COMT max response; stronger effect = lower value.
Assay [2] concerns the target Guanidinoacetate N-methyltransferase (Homo sapiens) (UniProt Q14353). The assay is described as above. The following applies: MTase-Glo luminescence, SAH detection, recombinant enzyme; activity change, negative = inhibition: at 57.3 µM (top of the series) unless noted.
For assay [3], the target named is Nicotinamide N-methyltransferase (Homo sapiens) (UniProt P40261). The description is as above. Conditions: MTase-Glo luminescence, SAH detection, recombinant enzyme; measured here: NNMT max response; stronger effect = lower value.
Assay [4] addresses Phenylethanolamine N-methyltransferase (Homo sapiens) (UniProt P11086). Described as above. Conditions: MTase-Glo luminescence, SAH detection, recombinant enzyme; measured here: PNMT max response; stronger effect = lower value.
The target in assay [5] is Glutathione peroxidase 1 (Homo sapiens) (UniProt P07203). The assay is described as follows: Primary qHTS Assay for Inhibitors of Recombinant Selenoprotein Glutathione Peroxidase 1 (GPX1) (AID 1845191). Further: nearly all actives have a fitted effect of over 65% in size. Further: potency means the concentration at half of the fitted maximal effect. In a few lines: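 GR-coupled assay: compounds preincubated 30 min at room temperature with GPX1, then reaction started with CHP; final 10 nM GPX1, 1 mM GSH, 0.5 mM CHP, 0.5 mM NADPH, 100 nM GR, 0.01% BSA, pH 7.5 Tris buffer. NADPH fluorescence (340/450 nm) read at 0 and 15 min.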

For assay [6], the target named is Phospholipid hydroperoxide glutathione peroxidase GPX4 (Homo sapiens) (UniProt P36969). The assay is described as follows: Primary qHTS Assay for Inhibitors of Recombinant Selenoprotein Glutathione Peroxidase 4 (GPX4) (AID 1845192). Further: nearly all actives have a fitted effect of over 65% in size. Further: potency means the concentration at half of the fitted maximal effect. On activity change, negative = inhibition: on the % scale 0 is the no-effect control and ±100 the full control effect. An outline of the steps:
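GR-coupled assay: recombinant GPX4 preincubated 30 min with compound at room temperature; final 200 nM GPX4, 1 mM GSH, 0.5 mM cumene hydroperoxide, 0.5 mM NADPH, 100 nM GR, 0.01% BSA, pH 7.5 Tris. NADPH fluorescence (340/450 nm) read at 0 and 15 min.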
(In general: qHTS replaces the single test concentration by a dilution series.)

Assay [7] concerns the target Luciferin 4-monooxygenase (Photinus pyralis) (UniProt P08659). The assay is described as follows: Primary firefly luciferase (FLuc) qHTS assay for identification of artifact compounds. (AID 1845220). Further: nearly all actives have a fitted effect of over 60% in size.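 On activity change, negative = inhibition: plate controls were DMSO vehicle for no effect and no enzyme for full effect.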 An outline of the steps:
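Enzymatic FLuc inhibition assay: compounds pre-exposed to luciferin/ATP (10 uM each) for 15 min, then purified P. pyralis enzyme at 10 nM added. Read-out: luminescence at 5 min.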

The nature of assay [8]: Primary fluorescence-based thiol-reactive (MSTI) qHTS assay for identification of artifact compounds. (AID 1845221).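 Further: thiol-reactive compounds lower the probe fluorescence signal; nearly all actives have a fitted effect of over 65% in size.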 In a few lines:
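MSTI probe at 4 uM final in 2% DMSO/PBS pH 7.4; compounds, 1 h at room temperature in dark. Fluorescence Ex/Em 525/598 nm, normalised to Acetyl-MSTI and MSTI, fitted to 4-parameter Hill.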

In assay [9] the test system is Nanoluciferase (engineered Oplophorus gracilirostris luciferase). As to the kind of experiment: Primary Nanoluciferase (NLuc) qHTS assay for identification of artifact compounds. (AID 1845222).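 Further: NLuc secreted into diluted conditioned medium of S16 cells; 0% = DMSO and -100% = no enzyme.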 In a few lines:
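S16 cell supernatant NLuc, 1:55; cpds qHTS; 15 min RT dark; Nano-Glo substrate 1:100, 5 min; luminescence; Hill fit of % inhibition.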

Assay [10] can be described thus: Primary redox qHTS assay for identification of artifact compounds. (AID 1845223). In a few lines: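 Amplex Red (25 uM) and HRP (250 mU/mL) in HBSS, with compounds for 15 min, then 250 uM DTT for 30 min, room temperature, dark. Fluorescence 525/598 nm read; normalized to DMSO and 10 uM DA3003; Hill fit.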
Assay [11] in a line: Quantitative High-Throughput drug screen in 47 multiple myeloma cell lines against the NCATS MIPE library collection: FR4_PLB cell viability assay (AID 1918924; further: nearly all actives have a fitted effect of over 35% in size; further: potency means the concentration at half of the fitted maximal effect). An outline of the steps:
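Inhibition of cell viability is measured here. Each line was plated at 500 cells per well, treated with MIPE 4.0 drugs, kept 48 hours at 37C, then assayed for ATP content by CellTiter-Glo luminescence.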

The nature of assay [12]: Quantitative High-Throughput drug screen in 47 multiple myeloma cell lines against the NCATS MIPE library collection: Delta47_JCRB cell viability assay (AID 1918925; further: nearly all actives have a fitted effect of over 45% in size; further: potency means the concentration at half of the fitted maximal effect). An outline of the steps: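 Luminescent ATP measurement with CellTiter-Glo gives viability, scaled between DMSO-only wells (100%) and media-only wells (0%). Cells, 500 per well, faced library compounds for 48 hours at 37C.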

Assay [13] is described as follows: HepG2 viability counterscreen (readout 2: ATP content) against the NCATS DSHEA and TCM libraries (AID 1794840).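 Further: HepG2 cells exposed to substances for about 24 h; 0% is about no effect.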 In a few lines:
(§1)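 HepG2 cells (1,000 cells/well) attached ~4 h, then treated ~24 h at 37C with substances. Protease activity read by GF-AFC (25 uM final, 30 min, Ex/Em 380/510 nm); ATP content then by CellTiter-Glo luminescence.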
(A counterscreen serves to expose hits that act by an unwanted route or on another target.)

The nature of assay [14]: HepG2 viability counterscreen (readout 1: protease activity) against the NCATS DSHEA and TCM libraries (AID 1794841).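 Further: cells exposed to compounds for about 24 h before the protease read; 0% is about no effect.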 An outline of the steps:
as §1

Assay [15] can be described thus: NCATS anti-infectives library activity on HEK293 viability as a counter-qHTS vs the C. elegans viability qHTS (AID 1745854). Further: on the % scale 0 is the no-effect control and ±100 the full control effect. An outline of the steps:
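HEK293 cells, 1500 per well, exposed 24 hr at 37C in 5% CO2 to compounds in a 1:5 titration, up to 41.7 uM final. Viability read as CellTiter-Glo luminescence after 10 min at room temperature.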

In assay [16] the target is Metallo-beta-lactamase type 2 (Klebsiella pneumoniae) (UniProt C7C422). As to the kind of experiment: qHTS to identify inhibitors of the New Delhi Metallo-beta-lactamase (NDM): assay validation screen against the NCATS LOPAC Collection (AID 1794843).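 Further: nitrocefin turnover by NDM-1 measured as 485 nm absorbance at plateau; on the % scale 0 is the no-effect control and ±100 the full control effect.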 An outline of the steps:
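Nitrocefin hydrolysis (50 uM substrate stock) by NDM-1, 2 nM final, was followed by 485 nm absorbance after compound preincubation; buffer was 50 mM HEPES pH 7.0, 1 uM ZnSO4, 0.01% Tween20.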

Assay [17] is described as follows: NCATS anti-infectives library activity on the primary C. elegans qHTS viability assay (AID 1745855; calls by dose curve). In a few lines: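 Viability is taken from GFP fluorescence of PE254-GFP-FLuc C. elegans imaged by laser cytometry over 7 days. Ten L1 worms per well grow at 21 °C on TOP10 E. coli capsules with titrated compound; levamisole marks toxicity.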

Where “and” joins values, the source holds several entries; their conditions need not be identical. Identical values can stand only once. Results filed as inconclusive are left out. A structure can be active in one record and inactive in another. Calls of active or inactive are those of the source. Unless noted, the call rests on the fitted dose curve; in most records, active means well fitted curve in the direction sought with a large enough effect; inconclusive means small, poorly fitted or top-dose-only effect, or another doubt; inactive means no such curve, though single readings can be large; an effect the other way counts as inactive or inconclusive.

Chain of Catechol O-methyltransferase (Homo sapiens) (P21964 whole entry, looked up): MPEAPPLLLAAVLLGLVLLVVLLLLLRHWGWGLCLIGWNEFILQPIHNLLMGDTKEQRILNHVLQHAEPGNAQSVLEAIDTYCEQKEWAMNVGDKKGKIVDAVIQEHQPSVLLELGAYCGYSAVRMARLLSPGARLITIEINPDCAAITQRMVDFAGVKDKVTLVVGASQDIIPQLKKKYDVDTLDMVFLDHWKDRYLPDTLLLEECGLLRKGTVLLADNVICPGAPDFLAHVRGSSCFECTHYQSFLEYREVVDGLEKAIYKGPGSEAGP
Chain of Phospholipid hydroperoxide glutathione peroxidase GPX4 (Homo sapiens) (P36969 whole entry, looked up): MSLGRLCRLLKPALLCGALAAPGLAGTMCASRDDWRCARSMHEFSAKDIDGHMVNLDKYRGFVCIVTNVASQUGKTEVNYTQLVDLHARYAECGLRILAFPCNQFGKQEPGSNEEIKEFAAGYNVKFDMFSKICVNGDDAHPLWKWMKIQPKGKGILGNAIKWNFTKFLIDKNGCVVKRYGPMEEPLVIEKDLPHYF
Chain of Phenylethanolamine N-methyltransferase (Homo sapiens) (P11086 whole entry, looked up): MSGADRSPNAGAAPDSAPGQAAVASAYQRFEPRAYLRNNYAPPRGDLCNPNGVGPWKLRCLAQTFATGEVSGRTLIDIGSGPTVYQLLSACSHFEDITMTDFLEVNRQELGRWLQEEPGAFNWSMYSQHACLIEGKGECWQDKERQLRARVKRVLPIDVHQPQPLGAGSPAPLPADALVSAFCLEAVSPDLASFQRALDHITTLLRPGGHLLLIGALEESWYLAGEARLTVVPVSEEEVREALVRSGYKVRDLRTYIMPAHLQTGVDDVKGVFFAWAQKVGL
Chain of Glutathione peroxidase 1 (Homo sapiens) (P07203 whole entry, looked up): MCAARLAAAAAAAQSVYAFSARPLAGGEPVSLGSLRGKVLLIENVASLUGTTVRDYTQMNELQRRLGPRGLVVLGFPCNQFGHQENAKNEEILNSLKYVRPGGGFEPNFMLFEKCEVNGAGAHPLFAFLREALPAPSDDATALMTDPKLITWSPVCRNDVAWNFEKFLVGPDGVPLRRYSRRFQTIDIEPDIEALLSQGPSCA
Chain of Nicotinamide N-methyltransferase (Homo sapiens) (P40261 whole entry, looked up): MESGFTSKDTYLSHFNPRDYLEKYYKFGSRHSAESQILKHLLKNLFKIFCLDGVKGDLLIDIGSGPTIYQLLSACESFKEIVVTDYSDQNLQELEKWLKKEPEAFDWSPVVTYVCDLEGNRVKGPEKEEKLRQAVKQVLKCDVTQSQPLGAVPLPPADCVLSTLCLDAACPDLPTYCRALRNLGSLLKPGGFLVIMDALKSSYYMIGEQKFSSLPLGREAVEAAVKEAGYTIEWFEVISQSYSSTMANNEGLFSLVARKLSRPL
Chain of Metallo-beta-lactamase type 2 (Klebsiella pneumoniae) (C7C422 whole entry, looked up): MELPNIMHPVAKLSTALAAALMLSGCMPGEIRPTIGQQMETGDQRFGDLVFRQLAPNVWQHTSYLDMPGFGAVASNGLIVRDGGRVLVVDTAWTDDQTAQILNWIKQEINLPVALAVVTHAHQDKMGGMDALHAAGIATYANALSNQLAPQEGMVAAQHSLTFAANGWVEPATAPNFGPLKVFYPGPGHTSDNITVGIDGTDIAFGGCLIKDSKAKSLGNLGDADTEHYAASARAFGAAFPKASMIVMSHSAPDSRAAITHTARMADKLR

Take `COc1ccc2c(Oc3ccc(NC(=O)c4c(C)n(CC(C)(C)O)n(-c5ccccc5)c4=O)cc3F)ccnc2c1`: the activity in assay [1] was -4.14%; in assay [3], -7.85%; in [4], -1.86%. Further, the activity change, negative = inhibition in assay [2] is -3.46%. For the same compound, the Potency result in assay [5], in assay [6], in [7], in [8] and in assay [9] was “inactive” throughout. Further, in assay [10], the outcome is “inactive”. For the same compound, the values for the Potency in [11] and in assay [12] were 26.4 µM (active) and 23.5 µM (active), respectively.
On to `CC1(C)CCC(CN2CCN(c3ccc(C(=O)NS(=O)(=O)c4ccc(NCC5CCOCC5)c([N+](=O)[O-])c4)c(Oc4cnc5[nH]ccc5c4)c3)CC2)=C(c2ccc(Cl)cc2)C1`, for which the activity is -3.58% in assay [1], -11.4% in assay [3] and -21.8% in assay [4]. Further, the activity change, negative = inhibition in assay [2] worked out at 1.26% [at 29.8 µM]. Besides, the Potency result in assay [5] was “inactive and 6.4 µM (active)”; in assay [6] it was “inactive and 3.16 µM (active)”; in [11], 20.9 µM (active). Further, the Potency result in [7], in assay [8] and in [9] was “inactive” each time. Moreover, in assay [10], the outcome is “inactive”.
For `COc1ccc(-c2coc3cc(O)ccc3c2=O)cc1`, the outcome in [13] and in assay [14] was “inactive” in each case.
Consider `CC(=O)N[C@@H](CS)C(=O)O`, for which the outcome in [15] was “inactive”. The Potency result in assay [16], in assay [5] and in [6] was “inactive” throughout.
Take `O=C(O)CCC1CCC(c2cc(F)ccc2F)(S(=O)(=O)c2ccc(Cl)cc2)CC1` (configuration not stated): the outcome in assay [15] is “inactive”. Also, the Potency entry in assay [5], in assay [6] and in [11] was “inactive” in each case.
For the compound `CC(=O)N(C)C1(c2ccccc2)CCN(CCC[C@]2(c3ccc(Cl)c(Cl)c3)CCCN(C(=O)c3ccccc3)C2)CC1`, the activity in assay [1] was -5.14%; in assay [3], -62.2%; in assay [4], -6.52%. Also, the activity change, negative = inhibition in assay [2] was 0%. The Potency result in assay [5], in [6], in assay [7], in assay [8] and in [9] was “inactive” in each case. In assay [10], the outcome was “inactive”. In assay [12], the Potency was 10.5 µM (active).
Consider `CC(=O)CCCCn1c(=O)c2c(ncn2C)n(C)c1=O`, for which the outcome in [15] and in [10] was “inactive” each time. Besides, the Potency entry in assay [16], in assay [5], in [6], in assay [7], in assay [8] and in [9] was “inactive” in each case.
For `COc1cc(N2CCC(N3CCN(C)CC3)CC2)ccc1Nc1ncc(Cl)c(Nc2ccccc2S(=O)(=O)C(C)C)n1`, the values for the activity in assay [1], in [3] and in [4] were -29.5%, -19% and -27.6%, respectively. The Potency in assay [2] is 27.1 µM (active). Besides, the Potency entry in assay [5], in assay [6], in assay [7], in assay [9] and in [12] was “inactive” in each case.
With `CC1CCC(C(=O)N(c2cc(C#CC(C)(C)C)sc2C(=O)O)C2CCC(O)CC2)CC1` (configuration not stated), in [15], the outcome was “inactive”. In addition, the Potency result in assay [17], in [5], in [7], in assay [8] and in assay [9] was “inactive” throughout. In addition, the Potency in assay [6] was 9.04 µM (active); in [12], 23.5 µM (active).
`CC[C@]1(O)C[C@@H]2CN(CCc3c([nH]c4ccccc34)[C@@](C(=O)OC)(c3cc4c(cc3OC)N(C)[C@H]3[C@@](O)(C(=O)OC)[C@H](OC(C)=O)[C@]5(CC)C=CCN6CC[C@]43[C@@H]65)C2)C1`: the activity in assay [1] is 7.74%; in assay [3] it was -2.58%; in assay [4] it was 4.57%. Also, the activity change, negative = inhibition in [2] was determined as 10.8%. Besides, the Potency entry in assay [5], in [6], in assay [7] and in assay [9] was “inactive” each time.
